Results taken from paper PMC4336329 (PLoS ONE, 2015).
The campaign covered roughly 310,000 compounds. About 14,000 (4.5%) showed an effect of 50% or more. The effect is printed as a negative number. Only a selection was taken, and strong results are over-represented in it overall.

What follows are molecules tested against human ether-à-go-go-related gene (hERG) potassium channel (human, UniProt Q12809) (assay: primary screen, population patch clamp on CHO cells stably expressing hERG; higher = less effect of the substance).
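Note: peak tail current of the secondary pulse compared with the same well before compound.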

human ether-à-go-go-related gene (hERG) potassium channel, sequence (Q12809 whole entry, looked up): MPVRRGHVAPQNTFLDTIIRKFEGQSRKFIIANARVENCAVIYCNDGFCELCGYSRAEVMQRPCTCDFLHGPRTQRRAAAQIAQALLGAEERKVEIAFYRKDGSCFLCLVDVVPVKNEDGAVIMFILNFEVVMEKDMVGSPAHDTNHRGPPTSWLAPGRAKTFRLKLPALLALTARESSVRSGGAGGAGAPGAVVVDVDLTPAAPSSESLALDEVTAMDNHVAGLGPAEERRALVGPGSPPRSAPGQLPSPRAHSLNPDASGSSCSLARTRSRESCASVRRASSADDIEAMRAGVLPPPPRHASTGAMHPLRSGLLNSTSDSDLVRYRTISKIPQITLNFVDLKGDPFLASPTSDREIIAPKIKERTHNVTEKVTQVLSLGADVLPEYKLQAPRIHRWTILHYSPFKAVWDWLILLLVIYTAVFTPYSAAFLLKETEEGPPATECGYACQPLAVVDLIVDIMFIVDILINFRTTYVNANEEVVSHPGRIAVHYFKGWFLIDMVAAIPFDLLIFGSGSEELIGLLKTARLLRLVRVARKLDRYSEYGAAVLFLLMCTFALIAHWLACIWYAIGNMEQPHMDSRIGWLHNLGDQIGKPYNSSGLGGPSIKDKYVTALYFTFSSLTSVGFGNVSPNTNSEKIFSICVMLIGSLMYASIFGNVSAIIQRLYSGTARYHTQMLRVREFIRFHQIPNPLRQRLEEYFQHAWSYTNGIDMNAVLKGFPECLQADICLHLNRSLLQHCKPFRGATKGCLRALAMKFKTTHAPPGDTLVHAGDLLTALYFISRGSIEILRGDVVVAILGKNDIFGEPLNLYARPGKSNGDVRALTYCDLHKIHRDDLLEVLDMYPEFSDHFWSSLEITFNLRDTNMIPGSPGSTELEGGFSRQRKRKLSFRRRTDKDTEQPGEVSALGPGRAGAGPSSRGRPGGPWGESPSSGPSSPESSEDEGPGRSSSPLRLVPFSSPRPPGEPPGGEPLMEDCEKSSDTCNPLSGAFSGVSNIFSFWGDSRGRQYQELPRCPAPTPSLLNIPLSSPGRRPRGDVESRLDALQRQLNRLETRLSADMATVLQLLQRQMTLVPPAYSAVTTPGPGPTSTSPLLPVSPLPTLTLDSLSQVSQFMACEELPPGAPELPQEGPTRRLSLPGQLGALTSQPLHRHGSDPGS

| SMILES | hERG current change (%, negative = inhibition) at 10uM |
| --- | --- |
| CCOC(=O)N1CCN(c2ccc(C(F)(F)F)cn2)CC1 | -4.3% |
| CC1=C(C(=O)OC(C)C)C(c2ccccc2)NC(=S)N1C (stereo not drawn) | 2.43% |
| Clc1ncc(Cn2cccn2)s1 | 10.5% |
| CCCCN(CC)CCNC(=O)CN1C(=O)COc2ccc(S(=O)(=O)N3CCCC3)cc21 | -3.34% |
| CCc1ccc(NC(=O)CC2C(=O)NCCN2C(=O)c2ccc(F)cc2)cc1 (stereo not drawn) | -55.4% |
| Cc1noc(C)c1COC(=O)C1COc2ccccc2O1 (stereo not drawn) | 15.2% |
| Cc1ccc2nc(N3CCC(C(=O)N4CCC5(CC4)OCCO5)CC3)sc2c1 | -19.8% |
| Cc1ccc(/C=C/C(=O)OCC(=O)NCCN2C(=O)CSC2=O)cc1 | -17.9% |
| Cc1nc2cc(C(F)(F)F)ccc2n1C1CCN(C(=O)N2CCOCC2)CC1 | -55.7% |
| Cc1noc(C)c1COC(=O)[C@@H](NC(=O)c1ccccc1Cl)C(C)C | 5.09% |
| CCc1nc(C)ccc1OCC(=O)NCCCN(C)C.O=C(O)C(=O)O | 4.48% |
| CC1(C)Cn2c(nnc2-c2ccccc2)S1 | 14.1% |
| CNP(=O)(Oc1ccccc1)OC12CC3CC(CC(C3)C1)C2 (stereo not drawn) | -2.75% |
| CC(c1ccco1)N(C(=O)c1ccc(S(=O)(=O)N2CCCCC2)cc1)c1ccccn1 (stereo not drawn) | -4.75% |
| CCCCCSc1cc(O)c(C(CNC)C(C)C)cc1OC.O=C(O)/C=C\C(=O)O (stereo not drawn) | -12.9% |
| CN(C)c1ccc(C(=O)c2ccccc2C(=O)O)c(O)c1 | 12.7% |
| CC(C)N1CCc2c(sc(NC(=O)c3nc4ccccc4s3)c2C(N)=O)C1.Cl | -45.1% |
| CCc1nn(C(C)C(=O)Nc2cccc(C)c2C)c(=O)c2cc3occc3n12 (stereo not drawn) | -0.753% |
| CN1CCN(c2ccc(Cl)cc2NC(=O)c2cccc(S(=O)(=O)N(C)C)c2)CC1 | -36.9% |
| O=C(NCCN1CCOCC1)c1ccccc1[N+](=O)[O-] | 1.06% |
| CN1CCSc2ccc(C(=O)NCc3cccc(F)c3)cc21 | 16.6% |
| COc1ccc(C(c2sc3nc(C)nn3c2O)N2CCC3(CC2)OCCO3)cc1 (stereo not drawn) | -2.74% |
| COc1ccccc1C(=O)N/C(=C/c1ccc(Br)cc1)C(=O)NCC(=O)O | -8.44% |

| SMILES | hERG current change (%, negative = inhibition) at 10uM |
| --- | --- |
| CN(Cc1cnccn1)C(=O)CC1C(=O)NCCN1Cc1ccc(F)cc1Cl (stereo not drawn) | 20% |
| O=C(NCCCN1CCCC1)c1ccc(CS(=O)(=O)c2ccc(Br)cc2)o1 | -16.7% |
| Br.C=CCN1C(c2ccc(Br)cc2)=CS/C1=C(/C#N)c1nnc(N2CCOCC2)n1-c1ccccc1 | -13.4% |
| CCOc1ccc(CN2CCN(CC3CC3)CC2CCO)cc1 (stereo not drawn) | -67.1% |
| CCCCC[C@H]1CN(CCCC)C(=O)[C@@H]1CC(=O)NCc1ccccc1 | -73.5% |
| Brc1ccccc1OCCCCN1CCCCC1 | -39.1% |
| Cc1cccc(OCC(O)Cn2c(=N)n(Cc3ccccc3)c3ccccc32)c1.Cl (stereo not drawn) | -71% |
| CCN(CC)c1ccc(/C=C2/C(=O)ON=C2C)cc1 | -20.9% |
| CC(=O)Nc1nc(C)c(Cc2ccccc2)c(=O)[nH]1 | -1.04% |
| COC(=O)CCN(C(=O)c1cc(OC)c(OC)c(OC)c1)c1ccccn1 | 6.81% |
| O=c1cc(Nc2ccc3c(c2)OCCO3)[nH]c(=O)n1-c1ccc(Br)cc1 | 14.3% |
| CCOC(=O)C1CCN(C(C)C(=O)c2c[nH]c3ccccc23)CC1 (stereo not drawn) | -42.2% |
| OCC1(Cc2cccc(F)c2)CCN(Cc2cccc3nccnc23)CC1 | -59.8% |
| COc1ccc(CCNC(=S)Nc2cccc(C)c2)cc1 | -8.64% |
| COc1cccc(-n2c(C)nn(CCOc3ccccc3)c2=O)c1 | 8.58% |
| COc1ccc(OCc2cc(C(=O)NC(C)Cc3cnccn3)no2)c(Cl)c1 (stereo not drawn) | -4.5% |
| Cc1ccc(S(=O)(=O)NCC(=O)OCc2cc(=O)oc3cc(C)ccc23)cc1 | -3.27% |
| COCCNC(=O)/C(C#N)=C/c1cc(C)n(C2CCCCC2)c1C | -0.875% |
| OC(CNCc1ccc2c(c1)OCO2)COc1ccc(F)cc1 (stereo not drawn) | -55.7% |
| CCN(CC)CCCNC(=O)CC1Oc2ccc(C)cc2NC1=O (stereo not drawn) | 0.515% |
| C=CCn1c(O)c(C=NC2CCN(Cc3ccccc3)CC2)c(=O)[nH]c1=O | -33.5% |
| CC(NC(=O)Cn1nc(-c2ccccc2)ccc1=O)c1ccccc1 (stereo not drawn) | -13.4% |
| O=C(O)C(=O)O.c1ccc(CNc2nc(CN3CCOCC3)nc3scc(-c4ccccc4)c23)cc1 | -20.6% |

| SMILES | hERG current change (%, negative = inhibition) at 10uM |
| --- | --- |
| CSc1ccc(Cl)c(C(=O)N(C)CC(=O)Nc2ccc(N3CCOCC3)cc2)c1 | -0.854% |
| S=C1NC(c2ccccc2)=NCN1c1ccc(Br)cc1 | -12.9% |
| CN1C(=O)C(=Cc2cc([N+](=O)[O-])ccc2N2CCCCC2)C(=O)N(C)C1=O | 19.3% |
| Cc1cccc(-c2nc(CN3CCCC(C(=O)NC4CCCCCC4)C3)c(C)o2)c1 (stereo not drawn) | -69.8% |
| COC(=O)c1ccc(COc2ccc(Cl)cc2)o1 | 2.11% |
| Cc1ccc(S(=O)(=O)N(C)C)cc1NC(=O)COC(=O)c1ccc2c(c1)NC(=O)CS2 | -32.5% |
| CCN(CC(=O)Nc1c(F)cccc1F)C(=O)Cc1c(C)nc2ccccc2c1C | -55.1% |
| O=C(O)c1cc(-c2cccs2)[nH]n1 | 15.5% |
| O=C(N/N=C/c1cccnc1)c1ccccc1OCc1ccc(Cl)cc1 | -38.4% |
| CCC(=O)Nc1ccc(N2CCN(C(=O)c3ccccc3C)CC2)cc1 | 0.168% |
| COc1cccc(N2CCN(C(=S)Nc3ccccc3)CC2)c1 | 19% |
| COc1ccccc1N1CCN(c2ccnc3cc(Cl)ccc23)CC1 | -43.4% |
| O=c1[nH]c(CN2CCCC2)nc2sc3c(c12)CCC3 | 20.5% |
| C=C1c2cc(C)ccc2NC(=O)N1c1ccccc1 | 2.71% |
| N#Cc1ccc2c(c1)nnn2-c1ccccc1 | 1.85% |
| CCN(CC)CCNC(=O)CNC(=S)N(CCCN1CCOCC1)Cc1cccs1 | 15.7% |
| Cc1ccc(-c2[nH]nc3c2C(c2cccnc2)C(C#N)=C(N)O3)cc1 (stereo not drawn) | -7.46% |
| O=C(COC(=O)C(Cc1ccccc1)NC(=O)c1ccc(Cl)cc1)c1ccc(Cl)cc1 (stereo not drawn) | -27.3% |
| O=C(Nc1ccc(Cl)cc1)N1CCC(CO)(Cc2ccccc2)CC1 | -46.6% |
| Cc1cccc(NC(=O)COC(=O)c2ccc([N+](=O)[O-])o2)c1C | 8.7% |
| COc1cccc2cc(C(=O)C3=C(O)C(=O)N(CCN4CCOCC4)C3c3cccs3)oc12 (stereo not drawn) | 13.1% |
| CC(OC(=O)c1ccc2ncsc2c1)C(=O)N1CCCC1 (stereo not drawn) | -56.9% |
| O=C(O)CCC(=O)N1CCc2cc(S(=O)(=O)NC3CCCc4ccccc43)ccc21 (stereo not drawn) | -5.02% |

| SMILES | hERG current change (%, negative = inhibition) at 10uM |
| --- | --- |
| O=[N+]([O-])c1ccc(N2CCCCC2)cc1N1CCOCC1 | -11.3% |
| Cl.OC(COc1ccccc1)CN1CCC(Cc2ccccc2)CC1 (stereo not drawn) | -79.3% |
| CCN1CCN(Cc2ccc(NC(=O)c3ccc(C)c(NC(=O)N4CCNC4=O)c3)cc2C(F)(F)F)CC1.O=C(O)C(F)(F)F | 3.66% |
| COC(=O)C1=C(N)Oc2cc(C)[nH]c(=O)c2C1c1ccccc1OC (stereo not drawn) | 9.48% |
| CCCNC(=O)/C=C/c1ccc(S(=O)(=O)Nc2ccccc2OC)cc1 | -1.75% |
| CC(C)C(=O)Nc1cccc(NC(=O)c2cccc(F)c2)c1 | 5.16% |
| COc1ccc(S(=O)(=O)NCC2CCCN(Cc3ccccc3C)C2)cc1 (stereo not drawn) | -12.3% |
| Cc1ccc2c(C(=O)CN3CCCCC3)c(C)[nH]c2c1 | -11.1% |
| O=C(NCCN1CCOCC1)/C(=C\c1ccc(Br)cc1)NC(=O)c1cccs1 | -67.4% |
| COCCn1c(CN2CCN(C(=O)c3ccco3)CC2)nc2c1c(=O)n(C)c(=O)n2C | -9.04% |
| OCC1(CCc2ccccc2)CCN(Cc2cc(Cl)ccc2O)CC1 | -49.5% |
| CC(=O)Nc1ccc(S(=O)(=O)N2CCC(n3cnc4cc(F)ccc43)CC2)cc1 | -65.7% |
| CN1CCN(CCCN(Cc2cccs2)C(=S)Nc2ccc(Cl)cc2)CC1 | -71.8% |
| CC(C)c1ccc(NC(=O)c2ccc(NS(C)(=O)=O)cc2)cc1 | 3.29% |
| Cl.N=c1n(Cc2ccc(Cl)cc2)c2ccccc2n1CC(O)COc1ccccc1 (stereo not drawn) | -68.2% |
| COc1cc2nc(N3CCN(C(=O)c4ccco4)CC3)nc(N)c2cc1OC.Cl | -35.9% |
| COc1ccc(-c2nc(Cn3c(SCc4ccc(F)cc4)nc4ccncc43)c(C)o2)cc1OC | -55.6% |
| CC12CCC(C(=O)N3CCCCCC3)(OC1=O)C2(C)C (stereo not drawn) | 13.1% |
| Cc1cccc(N(C(=O)c2csnn2)C(C(=O)NCc2ccccc2)c2ccncc2)c1 (stereo not drawn) | -18.7% |
| C/C=C/c1ccc(OCCCNC)c(OC)c1.O=C(O)C(=O)O | -44.6% |
| COc1cc2c(C(=O)N3CCN(C)CC3)c(C)n(C)c2cc1Br | -9.17% |
